Source: PubChem BioAssay (NCATS)
Records with an inconclusive call do not appear. Where a call stands in place of a potency, no number is given. Activity calls are given as the source filed them. Calls come from the whole dose curve; as a rule, active = well fitted cell-killing curve with a large enough effect; inconclusive = small, poorly fitted or top-dose-only effect; inactive = flat fitted curve, though single readings scatter.

Experiment: Cell Viability - H-4-II-E (AID 543); note: nearly all actives have a fitted effect of over 35% in size
Conditions: H-4-II-E rat hepatoma viability; series mostly up to 92.2 µM
Description: NIH Chemical Genomics Center [NCGC]
NIH Molecular Libraries Screening Centers Network [MLSCN]
National Institutes of Environmental Health Sciences [NIEHS]
National Toxicology Program [NTP]
We have developed a 1536-well cell-based assay for quantitative high throughput screening (qHTS) against a number of cell lines to determine in vitro cytotoxicity of small molecules. This particular assay uses the H-4-II-E cell line which is derived from rat hepatoma.
NCGC Assay Protocol Summary:
The CellTiter-Glo luminescent cell viability assay (Promega) is a homogeneous method to measure the number of viable cells in culture. The end point readout of this assay is based on quantitation of intracellular ATP, an indicator of metabolic activity, using the luciferase reaction. Luciferase catalyzes the oxidation of beetle Luciferin to oxyluciferin and light in the presence of ATP. The luminescent signal is proportional to amount of ATP present.
Using the CellTiter-Glo luminescent cell viability assay, the amount of cellular ATP was measured in the H-4-II-E cell line with complete culture medium following compound treatment for 40 hours. The assay was performed in opaque white Kalypsys 1536-well plates. In the screen, tamoxifen and doxorubicin were used as positive controls. Library compounds were measured for their ability to cause acute toxicity in the cell line, as reflected by a decrease in intracellular ATP levels, in a concentration-dependent manner. […] AC50 values were determined from concentration-response data modeled with the standard Hill equation.
qHTS protocol fo CellTiter Glo H-4-II-E cellular assay
[Step] [Parameter] [Value] [Description]
1. Reagent; 5 uL; 1500 H-4-II-E cells/well
2. Time; 5 hr; 37 °C incubation
4. Controls; 23 nL; Tamoxifen 0.34 uM to 100 uM & Doxorubicin 0.02 nM to 100 uM
5. Time; 40 hr; 37 °C incubation
6. Reagent; 5 uL; CellTiter Glo reagent
7. Time; 20 min; Room Temperature
8. Detection; Luminescence; Viewlux plate reader
Keywords: cell viability, cytotoxicity, H-4-II-E cell line, luminescence, NTPHTS, NTPHTS_NCGC, NIEHS, EPA, DSSTox, MLSMR, MLSCN, NIH Roadmap, qHTS, NCGC
Potency is the fitted concentration of half-maximal effect.

**Q.** For `Nc1ccc(N)c(Cl)c1`, which Potency is on record?
**A.** Its Potency is “inactive”.

**Q.** For `NC(=O)Nc1nc2ccccc2[nH]1`, which Potency is on record?
**A.** Its Potency is “inactive”.

**Q.** With `Cc1ccc2ccc3cccc4ccc1c2c34` as the compound, how does the Potency read?
**A.** Its Potency is “inactive”.

**Q.** With `CC(C)OCC1CO1` (stereo not given) as the compound, how does the Potency read?
**A.** Its Potency is “inactive”.

**Q.** For `CC(=O)CC(=O)Nc1ccccc1`, which Potency is on record?
**A.** The Potency was “inactive”.

**Q.** With `COc1ccc(C(=O)Nc2ccccc2)cc1[N+](=O)[O-]` as the compound, how does the Potency read?
**A.** Its Potency is “inactive”.

**Q.** With `Clc1nc2ccccc2nc1Cl` as the compound, how does the Potency read?
**A.** Its Potency is “inactive”.

**Q.** For `Cc1cc(=O)oc2cc(O)cc(O)c12`, which Potency is on record?
**A.** Its Potency is “inactive”.

**Q.** With `O=[N+]([O-])c1cccc(I)c1` as the compound, how does the Potency read?
**A.** The Potency was “inactive”.

**Q.** With `Nc1ccc(N=Nc2ccccc2)c(N)c1` as the compound, how does the Potency read?
**A.** The Potency was “inactive”.

**Q.** For `c1ccncc1`, which Potency is on record?
**A.** The Potency was “inactive”.

**Q.** Which Potency does the source give for `CCCCNCC` here?
**A.** The Potency was “inactive”.

**Q.** Which Potency does the source give for `Nc1ccccc1O` here?
**A.** The Potency was “inactive”.

**Q.** For `c1ccc(Nc2cccc3ccccc23)cc1`, which Potency is on record?
**A.** The Potency was “inactive”.

**Q.** Which Potency does the source give for `O=[N+]([O-])c1ccccc1Nc1ccccc1` here?
**A.** The Potency was “inactive”.

**Q.** With `c1c[nH]cn1` as the compound, how does the Potency read?
**A.** The Potency was “inactive”.

**Q.** Which Potency does the source give for `Brc1cc(Br)c(Oc2cc(Br)c(Br)cc2Br)cc1Br` here?
**A.** The Potency was “inactive”.

**Q.** With `CCCCC(CC)COCCCN` (stereo not given) as the compound, how does the Potency read?
**A.** The Potency was “inactive”.

**Q.** Which Potency does the source give for `O=c1[nH]ncc2ccccc12` here?
**A.** The Potency was “inactive”.

**Q.** With `O=[N+]([O-])c1ccc(F)cc1F` as the compound, how does the Potency read?
**A.** The Potency was “inactive”.

**Q.** Which Potency does the source give for `OCC(CO)(CBr)CBr` here?
**A.** The Potency was “inactive”.

**Q.** With `C=CC(=O)OCCCCCCOC(=O)C=C` as the compound, how does the Potency read?
**A.** The Potency was 39.8 µM (active).

**Q.** Which Potency does the source give for `Cc1ccc(C(=O)O)cc1[N+](=O)[O-]` here?
**A.** The Potency was “inactive”.

**Q.** Which Potency does the source give for `O=C(O)c1ccc([N+](=O)[O-])cc1` here?
**A.** Its Potency is “inactive”.

**Q.** With `NC(=O)c1ccc([N+](=O)[O-])cc1` as the compound, how does the Potency read?
**A.** Its Potency is “inactive”.

**Q.** For `CC(=O)c1ccc(Cl)c(Cl)c1Cl`, which Potency is on record?
**A.** The Potency was “inactive”.

**Q.** For `O=C(Cl)c1ccc([N+](=O)[O-])cc1`, which Potency is on record?
**A.** The Potency was “inactive”.

**Q.** With `OC1CCCCC1` as the compound, how does the Potency read?
**A.** The Potency was “inactive”.

**Q.** Which Potency does the source give for `c1ccc(COCc2ccccc2)cc1` here?
**A.** The Potency was “inactive”.

**Q.** With `CC(C)S` as the compound, how does the Potency read?
**A.** The Potency was “inactive”.

**Q.** Which Potency does the source give for `CCNC(=S)NCC` here?
**A.** Its Potency is “inactive”.

**Q.** Which Potency does the source give for `C=C1CC[C@H](O)C/C1=C/C=C1\CCC[C@]2(C)[C@@H]([C@H](C)CCCC(C)C)CC[C@@H]12` here?
**A.** The Potency was 39.8 µM (active).

**Q.** For `C=C(C#N)C(=O)OCC`, which Potency is on record?
**A.** Its Potency is “inactive”.

**Q.** Which Potency does the source give for `CCCCCCCC/C=C\CCCCCCCC(=O)N(CCO)CCO` here?
**A.** The Potency was 39.8 µM (active).

**Q.** Which Potency does the source give for `O=C=Nc1ccc(Cl)c(Cl)c1` here?
**A.** The Potency was 31.6 µM (active).

**Q.** Which Potency does the source give for `O=C(OCC1CO1)C1CCCCC1C(=O)OCC1CO1` (stereo not given) here?
**A.** Its Potency is 50.1 µM (active).

**Q.** For `O=CC(=O)c1ccccc1`, which Potency is on record?
**A.** The Potency was “inactive”.

**Q.** With `C/C(Cl)=C/CCl` as the compound, how does the Potency read?
**A.** The Potency was “inactive”.

**Q.** Which Potency does the source give for `Brc1cc(Oc2cc(Br)c(Br)c(Br)c2Br)c(Br)c(Br)c1Br` here?
**A.** Its Potency is “inactive”.

**Q.** Which Potency does the source give for `c1ccc2ncccc2c1` here?
**A.** Its Potency is “inactive”.
